PubChem BioAssay

These molecules were tested against NADPH oxidase 2 (Homo sapiens) (UniProt P04839) (assay: NOX2-dependent H2O2 signal modulators, primary screen, NOX inhibitor project, cell-based, HEK293-NOX2, PMA-stimulated, Amplex Red fluorescence (AID 1159; also: test concentration not given here)). Settings: 45 min, higher = more signal, called active from +8 up or from −8 down.
Chain of NADPH oxidase 2 (Homo sapiens) (P04839 whole entry, looked up): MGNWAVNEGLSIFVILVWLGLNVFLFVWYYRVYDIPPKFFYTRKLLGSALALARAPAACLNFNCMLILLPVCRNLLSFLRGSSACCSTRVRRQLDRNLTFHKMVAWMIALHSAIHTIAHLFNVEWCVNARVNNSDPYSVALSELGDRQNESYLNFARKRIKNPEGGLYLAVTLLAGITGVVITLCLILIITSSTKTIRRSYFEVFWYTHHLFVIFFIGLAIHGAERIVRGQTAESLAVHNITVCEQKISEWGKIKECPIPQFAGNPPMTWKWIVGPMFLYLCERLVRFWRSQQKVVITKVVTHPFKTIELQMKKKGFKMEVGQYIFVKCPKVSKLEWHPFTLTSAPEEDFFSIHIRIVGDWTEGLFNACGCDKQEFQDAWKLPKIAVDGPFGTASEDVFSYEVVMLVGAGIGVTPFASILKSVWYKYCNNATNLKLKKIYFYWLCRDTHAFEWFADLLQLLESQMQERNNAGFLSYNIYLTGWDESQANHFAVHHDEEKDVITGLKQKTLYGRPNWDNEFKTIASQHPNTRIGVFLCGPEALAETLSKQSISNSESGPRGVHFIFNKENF

z-score, inactive:
C=CC[C@@H]1C=C[C@H](ON=C(C)CCC(=O)OC[C@H]2O[C@H](c3ccccc3)C=C[C@@H]2Oc2ccc(OC)cc2)[C@@H](CO)O1 -3.06
CCOC(=O)[C@H](CC(C)C)NC(=O)CCC1CC(OC(=O)NCc2cccc3ccccc23)CC2(CCCC(COC(=O)NCCCN3CCCC3=O)O2)O1 (stereo not given in full) 1.51
CCCCC#C[C@@H]1C=C[C@H](Oc2ccc(C(=O)OC)cc2)[C@@H](COC(=O)OCC)O1 1.82
COC(=O)[C@@H]1CC[C@H](C)[C@@H](c2ccc(C)cc2)N1C(=O)c1ccc(C=NO[C@@H]2O[C@H](COC(C)=O)[C@@H](OC(C)=O)[C@H](OC(C)=O)[C@H]2OC(C)=O)cc1 -0.454
C=CC[C@@H]1C=C[C@H](ON=C[C@@H](C)[C@H](OCc2ccccc2)C(C)C)[C@@H](CO)O1 -0.55
COC(=O)CC=C[C@@H](C)[C@@H](C=NOCC[C@@H]1C=C[C@H](OC(C)=O)[C@@H](COC(C)=O)O1)OC 0.464
CC(CCN1CCCCc2nc(C)c(C)cc21)=NO[C@H](C)c1cn([C@H](CO)Cc2ccccc2)nn1 -0.939
CC[C@@H](c1ccccc1)n1c(=O)n2n(c1=O)[C@H]1[C@H](O)[C@@H]3O[C@@H]3C(=NOC[C@@H](O)COCc3ccco3)[C@H]1CC2 -0.892
C#CCCCON=C1[C@H]2CCn3c(=O)n(-c4ccccc4)c(=O)n3[C@H]2[C@H](O)[C@@H]2O[C@H]12 -0.858
CC(C)=CCCC(C)=CCON=C1C[C@@H](O)[C@@H](O)[C@@H]2[C@@H]3C(=O)N(Cc4ccccc4)C(=O)[C@@H]3CC[C@@H]12 0.0415
